Source: PubChem BioAssay (Sanford-Burnham Center for Chemical Genomics)
In the library only some 6.3% were active in any assay of this set; here they are far more common.
Mdm2-MdmX inh: human Mdm2/MdmX binding inhibition. O15151+Q00987. SaOS-2 split-luciferase Mdm2/MdmX complementation, luminescence. inhibition, % at 8 µM. hit rate 3% among 330,000. AID 485346;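 active = inhibition of at least 50% at 8 µM in the primary screen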
MPTP block: inhibitors of mitochondrial permeability transition pore; isolated mouse mitochondria, Ca2+ swelling absorbance, 30 min; inhibition, % at 10 µM; hit rate 1.4% among 360,000; AID 602449;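 active = inhibition of 50% or more, scaled per plate between neutral and stimulator controls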;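 also: 0% = DMSO wells given calcium and 100% = 1 mM EGTA wells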
TIM10 inh: TIM10 yeast growth inhibition; S. cerevisiae TIM10 strain growth, BacTiter-Glo luminescence, 24 h; inhibition, % at 10 µM; hit rate 1.4% among 330,000;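 active = inhibition of 40% or more at the single tested concentration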;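 also: wild-type TIM10 isogenic control strain grown at permissive 25 °C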
tim23-1 inh: growth inhibitors of tim23-1 mutant yeast. S. cerevisiae tim23-1 growth, BacTiter-Glo luminescence, 24 h. inhibition, % at 20 µM. hit rate 1.3% among 330,000;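 active = growth inhibition of the mutant yeast at or above 50%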;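 also: temperature-sensitive mutant grown at 25 °C; plate controls were DMSO-treated mutant yeast for no effect and medium wells lacking yeast for full effect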
tim10-1 inh: tim10-1 yeast growth inhibition; S. cerevisiae tim10-1 ts strain growth, BacTiter-Glo, 24 h; inhibition, % at 20 µM; hit rate 2.2% among 330,000; AID 463190;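 active = inhibition of at least 40%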;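 also: mutant grown at 25 °C; 0% = DMSO wells with yeast and 100% = wells holding no yeast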
Mdm2 MdmX conf: human Mdm2/MdmX binding inhibition, confirmed. shares compounds with Mdm2-MdmX inh. luminescent assay. inhibition, % at 8 µM. hit rate 55% among 10,000. AID 489028; in the data active = inhibition above about 40%
Full FLuc ctr: counter-screen for Mdm2/MdmX inhibitors: full-length luciferase; hit rate 77% among 6,200; shares compounds with Mdm2-MdmX inh; inhibition, % at 8 µM; AID 504607; SaOS-2 full-length luciferase counterscreen, luminescence;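 active = mean inhibition at 8 µM reaching about 37%, which flags the compound as non-specific, limit read from the data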;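 also: p53-null SaOS-2 cells with luciferase driven by a doxycycline-inducible promoter; compound on cells about two nights before reading with doxycycline added after day one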
Active calls of the source: *; / = no result given.

SMILES	Mdm2-MdmX inh	MPTP block	TIM10 inh	tim23-1 inh	tim10-1 inh	Mdm2 MdmX conf	Full FLuc ctr
Cc1ccccc1-c1nc(CN2CCC(C(=O)NCCCN3CC(C)CC(C)C3)CC2)c(C)o1 (centres undefined)	78.2*	-5.7	-12.7	-5.8	4.3	95.2*	25.7
Nc1c(C(=O)Nc2ccc(S(=O)(=O)N3CCCC3)cc2)sc2nc3ccc(OC(F)(F)F)cc3cc12	89.9*	1.0	-3.5	-16.6	29.4	-11.5	/
CCOC(=O)/C=C/C(=O)Nc1ccc(S(=O)(=O)Nc2c(C)cc(C)cc2C)cc1	50.5*	38.3	39.9	19.3	33.5	27.9	/
Cc1cc(NC(=O)NC(=O)c2cccc(OC(F)(F)C(F)F)c2)n[nH]1	-21.7	2.1	13.6	7.0	7.1	/	/
CC(C)C(=O)N1CCN(c2ccc(NC(=O)c3ccc([N+](=O)[O-])o3)cc2)CC1	71.6*	3.8	30.0	41.1	26.1	52.1*	23.4
Cc1cc(Nc2nc3ccccc3nc2Cl)n(-c2ccc([N+](=O)[O-])cc2)n1	95.9*	38.0	-14.1	14.4	-8.9	48.9*	51.5*
CCN1C(N(C)CCc2c[nH]c3ccccc23)=N[C@@H](c2cccc(C(F)(F)F)c2)C(C(=O)OC)=C1C	87.9*	4.5	-0.5	15.4	11.4	40.7*	43.6*
CCn1c2ccccc2c2cc(/C=N/O)ccc21	7.7	-0.2	-4.2	-10.8	9.5	/	/
CN(C)CCCNC(=O)C[C@H]1C[C@H](C(=O)N2CCCCC2)[C@@]2(CCc3ccccc3)c3[nH]c4ccc(Cl)cc4c3CCN2C1=O	97.4*	-5.1	2.1	39.5	25.5	91.0*	51.2*
CN(Cc1cc([N+](=O)[O-])c2cccnc2c1O)C1CCCCC1	3.8	/	-15.2	1.3	8.6	/	/
Cc1sc2ncnc(SCC(=O)N(C(C)C)C(C)C)c2c1C	15.6	-0.3	3.9	31.5	30.4	/	/
COc1cccc(Sc2ccccc2/C=N/NC(N)=O)c1	52.6*	0.4	-9.3	-6.5	-8.1	67.2*	57.5*
Cc1cc(C)c2nc(C)cc(N/N=C/c3ccc(O)cc3)c2c1	98.2*	7.3	0.8	-20.0	-14.4	100.2*	50.2*
CC[C@@H]1Cc2[nH]c(=O)[nH]c(=O)c2[C@H](c2ccc(Cl)cc2)O1	/	0.9	/	/	/	/	/
Cc1cccc(C)c1N1C(=O)c2ccccc2NC(=O)C1C(=O)Nc1ccc2c(c1)OCCO2 (centres undefined)	/	-0.2	/	/	/	/	/
CC1=CC(C)(C)Nc2ccc(OC(=O)C(C)N3C(=O)c4ccccc4C3=O)cc21 (centres undefined)	56.5*	11.6	18.3	32.9	29.8	21.8	/
Oc1ccc2oc3c(c2c1C=NCc1ccncc1)CCCC3	32.9	0.4	-7.3	39.5	11.6	/	/
CCc1nc2c(cnn2-c2ccc(Cl)cc2)c(=O)n1-c1ccc2c(c1)OCCO2	55.7*	1.6	9.1	6.1	13.5	22.4	/
O=C(NCCc1ccc(F)cc1)C1CCC(=O)N(CC2CCCCC2)C1 (centres undefined)	/	-0.4	/	/	/	/	/
Cc1ccc2[nH]c(C(=O)N/N=C/c3ccccc3O)c(C)c2c1	59.0*	6.6	7.3	1.6	-14.9	77.6*	25.3
COc1ccc(NC(=O)C(c2ccccc2F)n2c(=O)c(-c3cc4ccccc4[nH]3)nc3ccccc32)cc1 (centres undefined)	/	2.8	/	/	/	/	/
Nc1c2c3c(sc2nc(=O)n1N)CCCC3	24.7	-0.8	-3.8	11.0	-1.3	/	/
CCCCNC(=O)C(NC(=O)c1cnccn1)C(=O)c1ccccc1 (centres undefined)	/	-0.6	/	/	/	/	/
COc1cccc2sc(N(CCCN(C)C)C(=O)c3ccc(S(=O)(=O)N4CCCc5ccccc54)cc3)nc12	79.9*	0.9	26.6	9.0	32.2	28.4	/
COC(=O)c1c(-c2ccc(C)cc2)csc1NC(=O)c1c(-c2ccccc2)noc1C	79.0*	/	-6.2	17.0	-5.1	80.1*	38.9*
SMILES	Mdm2-MdmX inh	MPTP block	TIM10 inh	tim23-1 inh	tim10-1 inh	Mdm2 MdmX conf	Full FLuc ctr
COc1ccccc1-c1cnc(C(O)c2ccc(F)cc2C)[nH]1 (centres undefined)	/	0.9	/	/	/	/	/
COCC#Cc1cnc2c(c1)C(=O)N([C@H](C)CO)C[C@H](C)[C@@H](CN(C)S(=O)(=O)c1ccccc1)O2	/	-3.9	/	/	/	/	/
COc1ccc(Oc2ccc(/C=C/C(=O)c3cccc(OC)c3)cc2[N+](=O)[O-])cc1	96.7*	-1.9	22.9	33.1	30.1	18.6	26.2
O=C1C(=NO)CCc2ccccc21	/	0.1	/	/	/	/	/
O=C1NC[C@H](CCCCN2C[C@H](Cc3ccccc3)N(CCc3ccc(O)cc3)C(=O)C2=O)N(CCc2ccccc2)C1=O	/	1.1	/	/	/	/	/
O=C(Nc1ccc(F)cc1)Nc1sccc1-c1nc2ccccc2s1	68.2*	43.6	14.7	22.5	12.8	35.5	68.6*
CCOc1cc(-c2noc(N)c2C(=O)OC)cc(OCC)c1OCC	24.9	0.0	4.4	24.1	37.4	/	/
Cc1ccc(-c2nnc(SCC(=O)Nc3ccccc3F)o2)cc1	79.8*	0.9	10.3	19.4	10.0	67.0*	32.6
O=C(/C=C/c1cccs1)N1CCC2(CC1)Oc1ccc(Cl)cc1C(=O)C21CC(c2cccnc2)=NO1 (centres undefined)	67.3*	0.0	8.9	21.1	13.6	27.1	/
Cc1cccc(C)c1-n1nnnc1C1(C)CCC(=O)N1C1CC1 (centres undefined)	/	-1.8	/	/	/	/	/
COCC#Cc1ccc2c(c1)O[C@@H](CN(C)S(=O)(=O)c1cccc(F)c1)[C@@H](C)CN([C@H](C)CO)S2(=O)=O	/	-1.6	/	/	/	/	/
CCCc1cc(=O)[nH]c(SCC(=O)c2c(N)n(C3CC3)c(=O)[nH]c2=O)n1	96.3*	-0.4	1.3	8.2	0.2	13.6	/
COc1cc(C(=O)O/N=C(\N)c2cccc([N+](=O)[O-])c2)cc(OC)c1OC	74.4*	3.8	10.7	10.2	4.1	36.5	102.8*
Cn1c(SCC(=O)Nc2cccc(Br)c2)nnc1-c1cc2ccccc2o1	62.7*	4.6	-26.3	-41.7	-2.4	-18.6	/
Cc1ccsc1-c1nc(C(N)=O)c2[nH]c(=O)n(-c3ccc(Cl)cc3)c2n1	97.0*	-0.1	-0.1	6.8	7.3	11.9	/
CCc1nc2ccc(C(=O)NCCCn3ccnc3)cn2c1N(CC)CCOC	/	-1.7	/	/	/	/	/
CC1(c2nnnn2Cc2ccccc2)CCC(=O)N1Cc1ccc(F)cc1 (centres undefined)	/	-1.4	/	/	/	/	/
CC(C)N(c1ccccc1)c1ccc(NC(=O)[C@@H]2O[C@H](CO)[C@H](O)[C@H](O)[C@H]2O)cc1	/	-1.4	/	/	/	/	/
O=C(OCc1ccccc1)N1CCCCC1c1c(Cl)cccc1Br (centres undefined)	/	-0.8	/	/	/	/	/
Oc1ccccc1C1CC(c2cccs2)=NC(c2ccc(Cl)cc2)N1 (centres undefined)	85.0*	31.7	21.7	23.5	17.5	85.6*	28.5
CC(=O)c1cccc(NC(=O)Nc2cccnc2)c1	54.3*	2.5	-0.8	2.1	12.1	49.5*	27.6
O=C(O)C1C=CCC(C(=O)O)C1 (centres undefined)	/	-0.1	/	/	/	/	/
